Assay results from PubChem BioAssay (NCI).
The panel holds about 83,000 compounds, 20% with a hit somewhere; the sample as a whole holds those more often.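 Single-concentration screen, 48 h exposure, 96-well plates. Endpoint: percent growth. Below 10 = active.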 Unmarked numbers belong to inactive results. Calls of active or inactive are those of the source.

Test system: MDA-MB-468 breast
Assay: NCI-60 one-dose screen, 48 h (100 = growth as untreated, 0 = no growth, -100 = all killed)
Details: 10 µM unless noted

Q: How did the growth turn out when `NNC(=O)c1sc2nc(-c3cnccn3)cc(-c3cccs3)c2c1N` was run?
A: Its growth is 97.2%.

Q: How did the growth turn out when `Cc1cc2c3c(cccc3c1)C(=O)c1ccccc1-2` was run?
A: The growth was 63.7%.

Q: With `CN1CCc2cccc3c2C1Cc1ccc(O)c(O)c1-3` (stereo unspecified) as the molecule, how does the growth read?
A: The growth was 0.652% (active).

Q: `O=S(=O)(NCCNc1cc(-c2c(-c3cccc(O)c3)nc3sccn23)ccn1)c1ccc(Br)cc1` was tested. Which growth did it give?
A: The growth was 47.7%.

Q: With `C#CCOc1ccc2ncnc(Nc3cccc(CNC(=O)CCl)c3)c2c1` as the molecule, how does the growth read?
A: Its growth is -3.41% [8.25 µM] (active).

Q: For `O=S(=O)(NCCNc1nccc(-n2cnc3ccccc32)n1)c1ccc(C(F)(F)F)cc1`, which growth is on record?
A: Its growth is 26.4%.

Q: Which growth does the source give for `COc1ccc(/C=C/c2c(C(=O)/C=C/c3ccc(Cl)cc3)c(C)nc3ccccc23)cc1` here?
A: Its growth is 34.7%.

Q: `Cc1ccc(NS(=O)(=O)c2ccc(-c3cnc(C4CC4)o3)cc2)cc1C` was tested. Which growth did it give?
A: The growth was -25.6% (active).

Q: Which growth does the source give for `COc1ccc(-c2cc(-c3cccc4ccccc34)n3c(n2)nc2ccccc23)cc1` here?
A: Its growth is 52.4%.

Q: With `Cc1ccc(/C=C2\Oc3ccc(O)c(O)c3C2=O)cc1` as the molecule, how does the growth read?
A: Its growth is 58.3%.

Q: For `CCN(CC)c1ccc(/C=N/NC(=O)CSc2nc3ccccc3c(=O)n2CCc2ccc(S(N)(=O)=O)cc2)c(O)c1`, which growth is on record?
A: The growth was -7.72% (active).

Q: `COc1cccc(NC(=O)c2sc3nc4c(cc3c2N)C(=O)CCC4)c1` was tested. Which growth did it give?
A: The growth was 49.5%.

Q: How did the growth turn out when `COc1cc2cc(Oc3ccc(NC(=O)Nc4ccc(F)c(C(F)(F)F)c4)cc3)c(C)nc2cc1OCCN1CCCCC1` was run?
A: The growth was 71.3%.

Q: Which growth does the source give for `c1cc2ccc3cc2cc1CNCCOCCNCc1ccc2ccc(cc2c1)CNCCOCCNC3` here?
A: The growth was -68% (active).

Q: With `C=C1c2nc3ccccc3n2C=C(c2ccc(Cl)cc2)N1Cc1ccc(OC)cc1` as the molecule, how does the growth read?
A: Its growth is 80.8%.

Q: With `COc1c(O)cc2oc3cc(O)c(CC=C(C)C)c(O)c3c(=O)c2c1CC=C(C)C` as the molecule, how does the growth read?
A: The growth was 71.2%.

Q: `COc1ccc2[nH]c(=O)c(CN3CCN(c4nccc(-c5ccc(Cl)cc5)n4)CC3)cc2c1` was tested. Which growth did it give?
A: Its growth is 88.6%.

Q: How did the growth turn out when `COc1ccc(C(=O)N2NC(=O)/C(=C/c3cn(-c4ccccc4)nc3-c3ccccc3)N=C2c2ccccc2)cc1` was run?
A: The growth was 95.7%.

Q: Which growth does the source give for `CCN(CC)c1ccc(/C=N/NC(=O)c2ccc(NS(C)(=O)=O)cc2)c(O)c1` here?
A: Its growth is -10.8% (active).

Q: How did the growth turn out when `CC1(C)Cc2c(sc3ncn4nc(-c5ccc(O)cc5)nc4c23)CO1` was run?
A: The growth was 61.4%.

Q: For `O=C(Cn1cc(CSc2nc3ccccc3o2)nn1)Nc1ccc([N+](=O)[O-])cc1`, which growth is on record?
A: The growth was 98.7%.

Q: How did the growth turn out when `c1ccc([P+](CCC[P+](c2ccccc2)(c2ccccc2)c2ccccc2)(c2ccccc2)c2ccccc2)cc1` was run?
A: Its growth is 23.7%.

Q: Which growth does the source give for `COc1cc2c(c(OC)c1OC)-c1ccc(SC)c(=O)cc1[C@@H](NC1OC(CO)C(O)C(O)C1O)CC2` (stereo partly specified) here?
A: The growth was 23.6%.

Q: With `Cc1cc(I)nc2ccccc12` as the molecule, how does the growth read?
A: Its growth is 109%.

Q: How did the growth turn out when `COc1ccc(/C=C/C(=O)c2ccc(NC(=O)CSc3nnc(-c4ccc(OC)cc4)n3-c3ccccc3)cc2)cc1` was run?
A: The growth was 106%.

Q: Which growth does the source give for `Cc1nc(Cl)c2c(n1)N(C)c1ccc(Cl)cc1C(C)C2` (stereo unspecified) here?
A: The growth was 67.1%.
